Inconclusive results are not listed. Where a call stands in place of a potency, no number is given. Calls of active or inactive are those of the source. Calls follow the shape of the dose curve; as a rule, active = well fitted inhibition curve with a large enough effect; inconclusive = small, poorly fitted or top-dose-only effect; inactive = flat fitted curve, though single readings scatter.
Potency is read from the fitted curve at half-maximal effect.

One test has as its system 7G8. In words: qHTS profiling for inhibitors of Plasmodium falciparum proliferation (AID 504749). Also: nearly all actives have a fitted effect of over 60% in size. The conditions noted are these: P. falciparum in erythrocytes, SYBR Green DNA, 72 h; series mostly up to 28.7 µM. Put shortly:
(§1)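 P. falciparum-infected erythrocytes (0.3% parasitemia, 2.5% hematocrit final) were exposed to compounds for 72 h at 37 C in 5% CO2, then lysed with SYBR Green buffer overnight at room temperature; parasite DNA fluorescence was normalized to artemisinin and DMSO controls.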
Turning to `CCN(CC)C(=O)c1cccnc1`, the Potency result is “inactive”.

As for `CNC(=O)C[C@@H](N)C(=O)N[C@@H](C(=O)N[C@@H]1C(=O)N2[C@@H]1SC(C)(C)[C@@H]2C(=O)O)c1ccc(O)cc1`, the Potency entry is “inactive”.

Take `CCCCCCCCCCCCCCCCCC(=O)OCC(C)O` (stereo not drawn): the Potency result was “inactive”.

Regarding `NC(=S)NS(=O)(=O)c1ccc(N)cc1`, the Potency result was “inactive”.

Turning to `N=C(N)n1cccn1`, the Potency result is “inactive”.

Regarding `Nc1ncnc2c1ncn2CCOCP(=O)(O)O`, the Potency entry was “inactive”.

For `CCC(C(=O)NC(N)=O)c1ccccc1` (stereo not drawn), the Potency result was “inactive”.

`CC(C)CCC[C@@H](C)[C@H]1CC[C@H]2[C@@H]3CC=C4C[C@@H](O)CC[C@]4(C)[C@H]3CC[C@]12C`: the Potency entry is “inactive”.

As for `CC1=CCC2CC1C2(C)C` (stereo not drawn), the Potency result is “inactive”.

For the molecule `NC(N)=O`, the Potency entry was “inactive”.

As for `Cc1ncc(C[n+]2csc(CCOP(=O)(O)OP(=O)(O)O)c2C)c(N)n1`, the Potency entry was “inactive”.

`Nc1nc(=O)n([C@@H]2CS[C@H](CO)O2)cc1F`: the Potency result was “inactive”.

For the molecule `CCOC(=O)[C@@H](N)CS`, the Potency result is “inactive”.

In the case of `OCC(O)CO`, the Potency entry is “inactive”.

On to `O=C1c2ccccc2C(=O)C1c1ccc(F)cc1`, for which the Potency result was “inactive”.

For the molecule `O=C(O)COc1ccccc1/C=N/NC(=O)c1ccncc1`, the Potency result was “inactive”.

As for `Cc1cccc(C)c1NC(=O)C1CCCCN1C` (stereo not drawn), the Potency entry was “inactive”.

Take `CCC(C)[C@@H](N)C(=O)O` (stereo partly drawn): the Potency entry was “inactive”.

Take `CC(C)(Oc1ccc(C2CCCc3ccccc32)cc1)C(=O)O` (stereo not drawn): the Potency result is “inactive”.

With `CC(CC=O)CCCC(C)(C)O` (stereo not drawn), the Potency result is “inactive”.

Turning to `S=C1SCN(Cc2ccccc2)CN1Cc1ccccc1`, the Potency entry was “inactive”.

As to `CC(C)Cc1ccc([C@@H](C)C(=O)NS(C)(=O)=O)cc1`, the Potency entry is “inactive”.

In the case of `COc1cc2c(cc1OC)[C@@H](Cc1cc(OC)c(OC)c(OC)c1)[N+](C)(CCCOC(=O)CC/C=C/CCC(=O)OCCC[N+]1(C)CCc3cc(OC)c(OC)cc3[C@H]1Cc1cc(OC)c(OC)c(OC)c1)CC2` (stereo partly drawn), the Potency result was “inactive”.

On to `COC(=O)CCC[N+](C)(C)C`, for which the Potency result was “inactive”.

For the molecule `[O]=[Bi][O][Bi]=[O]`, the Potency result was “inactive”.

For `C[C@]12CC[C@@H]3c4ccc(OC(=O)c5ccccc5)cc4CC[C@H]3[C@@H]1CC[C@@H]2O`, the Potency was 11.2 µM (active).

On to `Cc1ccc(C(C)(C)c2ccc(C)cc2)cc1`, for which the Potency result is “inactive”.

`FC(F)OC(Cl)C(F)(F)F` (stereo not drawn): the Potency result was “inactive”.

As for `CC(CCc1ccc(O)cc1)NCC(O)c1ccc(O)cc1` (stereo not drawn), the Potency result was “inactive”.

On to `CC1=C(/C=C/C(C)=C/C=C/C(C)=C/C(=O)Oc2c(C)c(C)c3c(c2C)CC[C@@](C)(CCC[C@H](C)CCC[C@H](C)CCCC(C)C)O3)C(C)(C)CCC1`, for which the Potency result was “inactive”.

On to `O=P(O)(O)OP(=O)(O)OP(=O)(O)O`, for which the Potency entry is “inactive”.

As to `CO/N=C(\C(=O)N[C@@H]1C(=O)N2C(C(=O)[O-])=C(C[n+]3cccc4c3CCC4)CS[C@H]12)c1csc(N)n1`, the Potency entry was “inactive”.

In the case of `CCCCCCCCCCCC(=O)OCC(O)CO` (stereo not drawn), the Potency result was “inactive”.

As to `CS(=O)(=O)OCC(O)C(O)COS(C)(=O)=O` (stereo not drawn), the Potency entry is “inactive”.

For `CC1=CC(=O)NS(=O)(=O)O1`, the Potency result is “inactive”.

Take `O=C(O)CCCC/C=C(\c1ccccc1)c1cccnc1`: the Potency result was “inactive”.

For `CCN(CC)C(=S)S`, the Potency result was “inactive”.

As for `C[Se]CC[C@H](N)C(=O)O`, the Potency result was “inactive”.

Take `CC(C)[C@H](N)C(=O)OCC(CO)OCn1cnc2c(=O)[nH]c(N)nc21` (stereo partly drawn): the Potency result is “inactive”.

In the next test the test system is AA1029. The test is described as above. As to conditions: P. falciparum in erythrocytes, SYBR Green DNA, 72 h; series mostly up to 28.7 µM. The procedure, abridged:
as §1
Regarding `CCN(CC)C(=O)c1cccnc1`, the Potency result is “inactive”.

Take `CNC(=O)C[C@@H](N)C(=O)N[C@@H](C(=O)N[C@@H]1C(=O)N2[C@@H]1SC(C)(C)[C@@H]2C(=O)O)c1ccc(O)cc1`: the Potency entry was “inactive”.

As to `CCCCCCCCCCCCCCCCCC(=O)OCC(C)O` (stereo not drawn), the Potency entry is “inactive”.

For `NC(=S)NS(=O)(=O)c1ccc(N)cc1`, the Potency entry was “inactive”.

Take `N=C(N)n1cccn1`: the Potency result was “inactive”.

For `Nc1ncnc2c1ncn2CCOCP(=O)(O)O`, the Potency entry was “inactive”.

On to `CCC(C(=O)NC(N)=O)c1ccccc1` (stereo not drawn), for which the Potency entry is “inactive”.

In the case of `CC(C)CCC[C@@H](C)[C@H]1CC[C@H]2[C@@H]3CC=C4C[C@@H](O)CC[C@]4(C)[C@H]3CC[C@]12C`, the Potency result was “inactive”.

Turning to `CC1=CCC2CC1C2(C)C` (stereo not drawn), the Potency result is “inactive”.

As to `NC(N)=O`, the Potency result is “inactive”.

On to `Cc1ncc(C[n+]2csc(CCOP(=O)(O)OP(=O)(O)O)c2C)c(N)n1`, for which the Potency result was “inactive”.

Turning to `Nc1nc(=O)n([C@@H]2CS[C@H](CO)O2)cc1F`, the Potency entry is “inactive”.

`CCOC(=O)[C@@H](N)CS`: the Potency entry was “inactive”.

For the molecule `OCC(O)CO`, the Potency result was “inactive”.

As for `O=C1c2ccccc2C(=O)C1c1ccc(F)cc1`, the Potency result is “inactive”.

Regarding `O=C(O)COc1ccccc1/C=N/NC(=O)c1ccncc1`, the Potency result is “inactive”.

As to `Cc1cccc(C)c1NC(=O)C1CCCCN1C` (stereo not drawn), the Potency entry is “inactive”.

In the case of `CCC(C)[C@@H](N)C(=O)O` (stereo partly drawn), the Potency entry was “inactive”.

In the case of `CC(C)(Oc1ccc(C2CCCc3ccccc32)cc1)C(=O)O` (stereo not drawn), the Potency entry was “inactive”.

On to `CC(CC=O)CCCC(C)(C)O` (stereo not drawn), for which the Potency result was “inactive”.

Turning to `S=C1SCN(Cc2ccccc2)CN1Cc1ccccc1`, the Potency entry was “inactive”.

As to `CC(C)Cc1ccc([C@@H](C)C(=O)NS(C)(=O)=O)cc1`, the Potency result was “inactive”.

Take `COc1cc2c(cc1OC)[C@@H](Cc1cc(OC)c(OC)c(OC)c1)[N+](C)(CCCOC(=O)CC/C=C/CCC(=O)OCCC[N+]1(C)CCc3cc(OC)c(OC)cc3[C@H]1Cc1cc(OC)c(OC)c(OC)c1)CC2` (stereo partly drawn): the Potency result is “inactive”.

With `COC(=O)CCC[N+](C)(C)C`, the Potency entry was “inactive”.

`[O]=[Bi][O][Bi]=[O]`: the Potency result is “inactive”.

In the case of `C[C@]12CC[C@@H]3c4ccc(OC(=O)c5ccccc5)cc4CC[C@H]3[C@@H]1CC[C@@H]2O`, the Potency entry is “inactive”.

Take `Cc1ccc(C(C)(C)c2ccc(C)cc2)cc1`: the Potency entry is “inactive”.

`FC(F)OC(Cl)C(F)(F)F` (stereo not drawn): the Potency entry is “inactive”.

Consider `CC(CCc1ccc(O)cc1)NCC(O)c1ccc(O)cc1` (stereo not drawn), for which the Potency entry was “inactive”.

As to `CC1=C(/C=C/C(C)=C/C=C/C(C)=C/C(=O)Oc2c(C)c(C)c3c(c2C)CC[C@@](C)(CCC[C@H](C)CCC[C@H](C)CCCC(C)C)O3)C(C)(C)CCC1`, the Potency result was “inactive”.

Consider `O=P(O)(O)OP(=O)(O)OP(=O)(O)O`, for which the Potency entry was “inactive”.

For the molecule `CO/N=C(\C(=O)N[C@@H]1C(=O)N2C(C(=O)[O-])=C(C[n+]3cccc4c3CCC4)CS[C@H]12)c1csc(N)n1`, the Potency result was “inactive”.

For the molecule `CCCCCCCCCCCC(=O)OCC(O)CO` (stereo not drawn), the Potency entry is “inactive”.

Turning to `CS(=O)(=O)OCC(O)C(O)COS(C)(=O)=O` (stereo not drawn), the Potency result was “inactive”.

Take `CC1=CC(=O)NS(=O)(=O)O1`: the Potency entry was “inactive”.

With `O=C(O)CCCC/C=C(\c1ccccc1)c1cccnc1`, the Potency result was “inactive”.

Regarding `CCN(CC)C(=S)S`, the Potency result is “inactive”.

As to `C[Se]CC[C@H](N)C(=O)O`, the Potency result is “inactive”.

As for `CC(C)[C@H](N)C(=O)OCC(CO)OCn1cnc2c(=O)[nH]c(N)nc21` (stereo partly drawn), the Potency entry is “inactive”.

These data come from PubChem BioAssay (NCATS).
